# Data as given in PubChem BioAssay (EPA / NIEHS).
# Calls of active or inactive are those of the source. Rule for the calls: active = hit-call score of the fitted dose curve at least 0.9, where 1 is the maximum; inactive = score below 0.9.
# Read-out: serum amyloid A (SAA), SAA1 (gene 6288)
# Experiment: BSK_CASM3C_SAA: BioMAP Diversity Plus: CASM3C Assay for serum amyloid A (SAA) Biomarker Activity (AID 2283049);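 note: SAA protein level quantified by ELISA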
# Conditions: primary human coronary artery smooth muscle cells; actives raise or lower the signal
SMILES,outcome,AC50
COCCOC[C@H](CC1(C(=O)NC2CCC(C(=O)O)CC2)CCCC1)C(=O)Oc1ccc2c(c1)CCC2 (some centres not stated),inactive,
CC(=O)OC/C=C(\C)CCC=C(C)C,inactive,
Cc1cccc(Nc2cc(Cl)nc(SCC(=O)O)n2)c1C,inactive,
CC=Cc1ccc(O)c(OC)c1,inactive,
CCNc1cccc(C)c1,inactive,
O=C(OCCCCCOC(=O)c1ccccc1)c1ccccc1,inactive,
O=c1[nH]cc(F)c(=O)[nH]1,inactive,
NCC1(Cc2noc(=O)[nH]2)CCCCC1,inactive,
Oc1ccc2ccccc2c1N=Nc1ccccc1,inactive,
Cc1cc(=O)[nH]c(=S)[nH]1,inactive,
NC(=O)Cn1c(=O)cc(CCN2CCN(c3nccc4sccc34)CC2)c2ccc(F)cc21,inactive,
CC(C)c1ccc(C(=O)N=C(N)N)cc1S(C)(=O)=O,inactive,
C1CCC(SSC2CCCCC2)CC1,inactive,
CCCCN(CCCC)CCCC,inactive,
OC[C@@H](O)[C@@H](O)[C@H](O)[C@H](O)CO,inactive,
CC(C)(C)c1cc(O)c(C(C)(C)C)cc1O,inactive,
NS(=O)(=O)c1cc2c(cc1Cl)NCNS2(=O)=O,inactive,
Cc1nc(-c2ccc3c(c2)CCN(CCC2CCC(NC(=O)/C=C/c4ccc(F)cc4)CC2)CC3)no1 (configuration not stated),,9.3 µM (active)
CC(=O)C(C)=CC1C(C)=CCCC1(C)C (configuration not stated),inactive,
CCCCCCOCCO,inactive,
C[Si]1(C)O[Si](C)(C)O[Si](C)(C)O[Si](C)(C)O1,inactive,
Oc1ccc2c(c1)OC[C@@H](N1CCC(O)(c3ccc(F)cc3)CC1)[C@H]2O,inactive,
CN1CCN(Cc2cc(-c3ccc4[nH]c(=O)oc4c3)co2)[C@@H](c2ccc(F)cc2)C1,inactive,
CCOC(=O)C(C)(C)Oc1ccc(Cl)cc1,inactive,
C=CCc1ccc(O)c(OC)c1,inactive,
COc1cc(S(=O)(=O)O)c(C)cc1N=Nc1c(O)ccc2cc(S(=O)(=O)O)ccc12,inactive,
CCCc1cc(=O)[nH]c(=S)[nH]1,inactive,
O=[N+]([O-])C(CO)(CO)CO,inactive,
CC1=C(/C=C/C(C)=C/C=C/C(C)=C/CO)C(C)(C)CCC1,inactive,

# Read-out: not listed separately
# Experiment: BSK_CASM3C_SRB: Viability Assessment in the BioMAP Diversity Plus: CASM3C Assay (AID 2283050);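 note: total protein by SRB staining as cytotoxicity measure in parallel cultures; cells exposed to compound for 24 h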
# Conditions: primary human coronary artery smooth muscle cells
SMILES,outcome,AC50
COCCOC[C@H](CC1(C(=O)NC2CCC(C(=O)O)CC2)CCCC1)C(=O)Oc1ccc2c(c1)CCC2 (some centres not stated),inactive,
CC(=O)OC/C=C(\C)CCC=C(C)C,inactive,
Cc1cccc(Nc2cc(Cl)nc(SCC(=O)O)n2)c1C,inactive,
CC=Cc1ccc(O)c(OC)c1,inactive,
CCNc1cccc(C)c1,inactive,
O=C(OCCCCCOC(=O)c1ccccc1)c1ccccc1,inactive,
O=c1[nH]cc(F)c(=O)[nH]1,inactive,
NCC1(Cc2noc(=O)[nH]2)CCCCC1,inactive,
Oc1ccc2ccccc2c1N=Nc1ccccc1,inactive,
Cc1cc(=O)[nH]c(=S)[nH]1,inactive,
NC(=O)Cn1c(=O)cc(CCN2CCN(c3nccc4sccc34)CC2)c2ccc(F)cc21,inactive,
CC(C)c1ccc(C(=O)N=C(N)N)cc1S(C)(=O)=O,inactive,
C1CCC(SSC2CCCCC2)CC1,inactive,
CCCCN(CCCC)CCCC,inactive,
OC[C@@H](O)[C@@H](O)[C@H](O)[C@H](O)CO,inactive,
CC(C)(C)c1cc(O)c(C(C)(C)C)cc1O,inactive,
NS(=O)(=O)c1cc2c(cc1Cl)NCNS2(=O)=O,inactive,
Cc1nc(-c2ccc3c(c2)CCN(CCC2CCC(NC(=O)/C=C/c4ccc(F)cc4)CC2)CC3)no1 (configuration not stated),,9.3 µM (active)
CC(=O)C(C)=CC1C(C)=CCCC1(C)C (configuration not stated),inactive,
CCCCCCOCCO,inactive,
C[Si]1(C)O[Si](C)(C)O[Si](C)(C)O[Si](C)(C)O1,inactive,
Oc1ccc2c(c1)OC[C@@H](N1CCC(O)(c3ccc(F)cc3)CC1)[C@H]2O,inactive,
CN1CCN(Cc2cc(-c3ccc4[nH]c(=O)oc4c3)co2)[C@@H](c2ccc(F)cc2)C1,inactive,
CCOC(=O)C(C)(C)Oc1ccc(Cl)cc1,inactive,
C=CCc1ccc(O)c(OC)c1,inactive,
COc1cc(S(=O)(=O)O)c(C)cc1N=Nc1c(O)ccc2cc(S(=O)(=O)O)ccc12,inactive,
CCCc1cc(=O)[nH]c(=S)[nH]1,inactive,
O=[N+]([O-])C(CO)(CO)CO,inactive,
CC1=C(/C=C/C(C)=C/C=C/C(C)=C/CO)C(C)(C)CCC1,inactive,

# Read-out: Thrombomodulin, THBD (gene 7056)
# Experiment: BSK_CASM3C_Thrombomodulin: BioMAP Diversity Plus: CASM3C Assay for Thrombomodulin Biomarker Activity (AID 2283051);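 note: thrombomodulin protein level measured by ELISA 24 h after dosing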
# Conditions: primary human coronary artery smooth muscle cells; actives raise or lower the signal
SMILES,outcome,AC50
COCCOC[C@H](CC1(C(=O)NC2CCC(C(=O)O)CC2)CCCC1)C(=O)Oc1ccc2c(c1)CCC2 (some centres not stated),inactive,
CC(=O)OC/C=C(\C)CCC=C(C)C,inactive,
Cc1cccc(Nc2cc(Cl)nc(SCC(=O)O)n2)c1C,inactive,
CC=Cc1ccc(O)c(OC)c1,inactive,
CCNc1cccc(C)c1,inactive,
O=C(OCCCCCOC(=O)c1ccccc1)c1ccccc1,inactive,
O=c1[nH]cc(F)c(=O)[nH]1,inactive,
NCC1(Cc2noc(=O)[nH]2)CCCCC1,inactive,
Oc1ccc2ccccc2c1N=Nc1ccccc1,,1.36 µM (active)
Cc1cc(=O)[nH]c(=S)[nH]1,inactive,
NC(=O)Cn1c(=O)cc(CCN2CCN(c3nccc4sccc34)CC2)c2ccc(F)cc21,inactive,
CC(C)c1ccc(C(=O)N=C(N)N)cc1S(C)(=O)=O,inactive,
C1CCC(SSC2CCCCC2)CC1,,14.8 µM (active)
CCCCN(CCCC)CCCC,inactive,
OC[C@@H](O)[C@@H](O)[C@H](O)[C@H](O)CO,inactive,
CC(C)(C)c1cc(O)c(C(C)(C)C)cc1O,,4.92 µM (active)
NS(=O)(=O)c1cc2c(cc1Cl)NCNS2(=O)=O,inactive,
Cc1nc(-c2ccc3c(c2)CCN(CCC2CCC(NC(=O)/C=C/c4ccc(F)cc4)CC2)CC3)no1 (configuration not stated),inactive,
CC(=O)C(C)=CC1C(C)=CCCC1(C)C (configuration not stated),inactive,
CCCCCCOCCO,inactive,
C[Si]1(C)O[Si](C)(C)O[Si](C)(C)O[Si](C)(C)O1,inactive,
Oc1ccc2c(c1)OC[C@@H](N1CCC(O)(c3ccc(F)cc3)CC1)[C@H]2O,inactive,
CN1CCN(Cc2cc(-c3ccc4[nH]c(=O)oc4c3)co2)[C@@H](c2ccc(F)cc2)C1,inactive,
CCOC(=O)C(C)(C)Oc1ccc(Cl)cc1,inactive,
C=CCc1ccc(O)c(OC)c1,inactive,
COc1cc(S(=O)(=O)O)c(C)cc1N=Nc1c(O)ccc2cc(S(=O)(=O)O)ccc12,inactive,
CCCc1cc(=O)[nH]c(=S)[nH]1,inactive,
O=[N+]([O-])C(CO)(CO)CO,inactive,
CC1=C(/C=C/C(C)=C/C=C/C(C)=C/CO)C(C)(C)CCC1,,12.2 µM (active)
